Data on 40 molecules can be found in PubChem BioAssay AID652016 (National Center for Advancing Translational Sciences (NCATS), 2013).

Results filed as inconclusive are left out. Entries that show only a call come without a potency. The source made the active and inactive calls. Calls come from the whole dose curve; as a rule, active = well fitted inhibition curve with a large enough effect; inconclusive = small, poorly fitted or top-dose-only effect; inactive = flat fitted curve, though single readings scatter.
Potency is the fitted concentration of half-maximal effect.

The assay deals with Luciferin 4-monooxygenase (Photinus pyralis) (UniProt P08659). Description: qHTS Assay for Inhibitors of Firefly Luciferase from the GSK Published Protein Kinase Inhibitor Set. The settings on record: purified firefly luciferase, luminescence inhibition; series mostly up to 57.5 µM. The text has this: FLuc (firefly luciferase) is the prototypical bioluminescent reporter gene from Photinus pyralis.[1] The enzyme catalyzes the oxidation luciferin via luciferin-AMP to produce light. FLuc is used in cell-based reporter gene-based assays for screening small molecule chemical libraries. However, small molecule luciferase inhibitors present in most large chemical libraries are often enriched in the output of high throughput screens using this reporter sometimes complicating interpretation and candidate selection.
Chain of Luciferin 4-monooxygenase (Photinus pyralis) (P08659 whole entry, looked up): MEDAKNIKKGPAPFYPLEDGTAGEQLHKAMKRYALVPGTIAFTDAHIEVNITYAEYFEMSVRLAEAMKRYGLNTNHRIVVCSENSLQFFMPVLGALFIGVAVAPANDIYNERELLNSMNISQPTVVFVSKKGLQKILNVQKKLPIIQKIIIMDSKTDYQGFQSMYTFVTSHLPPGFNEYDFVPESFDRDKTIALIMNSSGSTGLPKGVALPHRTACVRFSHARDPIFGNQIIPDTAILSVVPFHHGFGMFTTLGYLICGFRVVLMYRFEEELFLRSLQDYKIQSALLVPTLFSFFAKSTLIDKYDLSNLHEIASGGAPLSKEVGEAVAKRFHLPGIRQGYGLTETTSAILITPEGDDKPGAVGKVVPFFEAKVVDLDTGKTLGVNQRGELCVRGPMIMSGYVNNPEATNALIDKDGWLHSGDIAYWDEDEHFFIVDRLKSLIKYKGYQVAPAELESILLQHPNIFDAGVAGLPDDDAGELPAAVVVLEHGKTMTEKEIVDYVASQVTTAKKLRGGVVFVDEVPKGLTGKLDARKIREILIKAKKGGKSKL
RLuc is a bioluminescent reporter gene luciferase from Renilla reniformis, also known as the sea pansy. RLuc uses the luciferin substrate coelenterazine. RLuc is often used in combination with the nonhomologous luciferase FLuc (firefly luciferease) as a trasfection or pathway normalization control. Recently, non-homologous reporters have been described for high throughput screening 'coincidence' reporter gene strategies.
1. Fan F, Wood KV (2007) Bioluminescent assays for high-throughput screening. Assay Drug Dev Technol 5: 127-136.
2. Thorne N, Inglese J, Auld DS (2010) Illuminating insights into firefly luciferase and other bioluminescent reporters used in chemical biology. Chem Biol 17: 646-657.
3. […] Chem Biol 19: 1060-1072.
4. Michelini E, Cevenini L, Mezzanotte L, Coppa A, Roda A (2010) Cell-based assays: fuelling drug discovery. Anal Bioanal Chem 398: 227-238.
5. Cheng KC, Inglese J (2012) A coincidence reporter-gene system for high-throughput screening. Nat Methods 9: 937.
Biochemical firefly luciferase enzyme assay
NCGC Assay Protocol Summary:
Reagents: 50mM Tris acetate, pH 7.5; 10mM Mg acetate; 10uM D-luciferin (Sigma #L9504); 10uM ATP; 0.01% Tween-20; 0.05% BSA; 10nM P. pyralis luciferase (Sigma #L9506)
Control compounds used were two known firefly luciferase inhibitors (compounds (2) and (5) in Auld et al., 2010), and DMSO.
Three microliters containing firefly luciferase substrates in buffer (final concentrations: 50mM Tris acetate, pH 7.5, 10mM Mg acetate, 0.01% Tween-20, 0.05% BSA, 10uM D-luciferin, and 10uM ATP) are dispensed into each well of a Greiner white, solid-bottom 1536-well format plate using a flying reagent dispenser (FRD). These assay plates were then treated with 23nL of compound or DMSO using a Kalypsys pin tool, which allows for delivery of a 7-point interplate titration of each compound to the assay plates (quantitative HTS), with final compound concentrations ranging from approximately 60uM to 300pM. One microliter of firefly luciferase in 50mM Tris-acetate buffer was then delivered by FRD to each well for a final enzyme concentration of 10nM. Luciferase activity was then measured using an Envision plate reader (PerkinElmer), with an average incubation time of 5 min.
A general note: In qHTS, concentration-response curves come from the screen itself.
Turning to `CCn1c(-c2nonc2N)nc2c(C#CC(C)(C)O)ncc(OC3CCNCC3)c21`, the Potency entry is “inactive”.

Take `CN(C)CCOc1ccc(-c2cc(-c3ccc4c(c3)CCC4=NO)c(-c3ccncc3)o2)cc1`: the Potency entry was “inactive”.

For `FC(F)(F)CNc1nccc(-c2cnn3ncccc23)n1`, the Potency entry was “inactive”.

In the case of `CCc1nn2ncccc2c1-c1ccnc(NC2CC2)n1`, the Potency result is “inactive”.

`Fc1cccc(COc2ccc(Nc3ncnc4sc(-c5ccco5)cc34)cc2Cl)c1`: the Potency result is “inactive”.

For `Nc1ncnc2occ(-c3ccc(NC(=O)Nc4cc(C(F)(F)F)cc(C(F)(F)F)c4)cc3)c12`, the Potency entry was “inactive”.

In the case of `Cn1cc(C=C2C(=O)Nc3cccnc32)c2ccccc21`, the Potency is 14.6 µM (active).

Consider `CCn1c(-c2nonc2N)nc2c(C#CC(C)(C)O)nc(OC(CN)c3ccccc3)cc21` (stereo not given), for which the Potency entry is “inactive”.

As to `CN1CCN(Cc2ccc(-c3cc4ncnc(Nc5ccc(OCc6cccc(F)c6)c(Cl)c5)c4s3)o2)CC1`, the Potency entry is “inactive”.

`CCS(=O)(=O)c1ccc(OC)c(Nc2nccc(N(C)c3ccc4c(C)[nH]nc4c3)n2)c1`: the Potency entry was “inactive”.

As for `CCn1c(-c2nonc2N)nc2cncc(C(=O)N3CCC(N)C3)c21` (stereo not given), the Potency entry is “inactive”.

As for `COc1cc(C)c(N(C)C(=O)CN(C)C)cc1Nc1nc(Nc2cccc(F)c2C(N)=O)c2cc[nH]c2n1`, the Potency result was “inactive”.

With `NS(=O)(=O)c1ccc(N=Nc2c(O)[nH]c3ccc(-c4cnco4)cc23)cc1`, the Potency result is “inactive”.

Turning to `O=C1NC(=O)C(c2ccccc2Cl)=C1Nc1cccc(O)c1`, the Potency result is “inactive”.

As for `N#Cc1c(NC(=O)CN2CCOCC2)sc2c1CCCC2`, the Potency entry is “inactive”.

Turning to `Fc1ccc(Nc2nccc(-c3c(-c4ccc(C(F)(F)F)cc4)nn4ncccc34)n2)cc1F`, the Potency result was “inactive”.

As to `COc1ccc(-c2oc3ncnc(N)c3c2-c2ccc(NC(=O)Nc3cc(C(F)(F)F)ccc3F)cc2)cc1`, the Potency result is “inactive”.

For the molecule `O=C1Nc2ccccc2C1=C1CCc2cc(O)ccc21`, the Potency is 5.17 µM (active).

For `Nc1nccc(-c2c(-c3ccc(F)cc3)nn3cc(C(F)(F)F)ccc23)n1`, the Potency result is “inactive”.

For the molecule `CC1=C(C(=O)Nc2ccc3[nH]ncc3c2)C(c2ccc(F)cc2)NC(=O)N1` (stereo not given), the Potency entry is “inactive”.

`CNC(=O)c1cccc(C#Cc2cncnc2Nc2ccc(OCc3cccc(F)c3)c(Cl)c2)c1`: the Potency entry is “inactive”.

Regarding `Cc1ccc2[nH]c(O)c(N=Nc3ccc(S(N)(=O)=O)cc3)c2c1`, the Potency result was “inactive”.

With `c1ccc(-c2[nH]ncc2-c2ccnc(-c3ccc(OCCN4CCOCC4)cc3)c2)nc1`, the Potency entry was “inactive”.

For the molecule `NC(=O)c1cccc(Nc2nccc(Nc3cccc4[nH]ncc34)n2)c1`, the Potency was 13 µM (active).

As to `CCn1c(-c2nonc2N)nc2cnc(Oc3cccc(NC(=O)c4ccc(OCCN5CCOCC5)cc4)c3)cc21`, the Potency entry was “inactive”.

In the case of `COc1ccc2ncn(-c3cc(OC(C)c4ccccc4C(F)(F)F)c(C(N)=O)s3)c2c1` (stereo not given), the Potency result was “inactive”.

For `COc1cc(Nc2ncc3c(C)nc(-c4cccc(Oc5ccccc5)c4)n3n2)cc(OC)c1OC`, the Potency result is “inactive”.

For the molecule `CCCNc1cccc(-n2ncc3c(NN=Cc4ccncc4)ncnc32)c1`, the Potency result was “inactive”.

For `O=C1Nc2ccc(I)cc2C1=Cc1cc(Br)c(O)c(Br)c1`, the Potency entry is “inactive”.

In the case of `CC1=C(C(=O)Nc2cc(Cl)c3[nH]ncc3c2)C(c2ccc(C(F)(F)F)cc2)CC(=O)N1` (stereo not given), the Potency entry is “inactive”.

For `Fc1cccc(COc2ccc(Nc3ncncc3C#Cc3ccccc3)cc2Cl)c1`, the Potency entry is “inactive”.

Consider `COc1ccc2nc3c4nc5ccc(OC)cc5c4c4c(=O)[nH]c(=O)c4c3c2c1`, for which the Potency result is “inactive”.

In the case of `COc1cccc(C=NNc2ncnc3c2cnn3-c2cccc(OC)c2)c1`, the Potency result was “inactive”.

For `NS(=O)(=O)c1ccc(N=Nc2c(O)[nH]c3ccc(C(=O)NCc4ccncc4)cc23)cc1`, the Potency entry is “inactive”.

Turning to `FC(F)(F)c1cccc(Nc2nccc(-c3cnn4nc(-c5ccccc5)ccc34)n2)c1`, the Potency result is “inactive”.

As for `NS(=O)(=O)c1ccc(N=Cc2c(O)[nH]c3ccc4ncsc4c23)cc1`, the Potency entry is “inactive”.

For the molecule `CCOc1nccc2c1nc(-c1nonc1N)n2CC`, the Potency result was “inactive”.

For `COc1ccc(-c2nn3ncccc3c2-c2ccnc(Nc3ccc(F)c(F)c3)n2)cc1`, the Potency entry is “inactive”.

Turning to `COC(=O)c1sc(-n2cnc3cc(OC)c(OC)cc32)cc1OCc1ccccc1C(F)(F)F`, the Potency entry was “inactive”.

For `Cc1ccc(C(=O)NC(C)C)cc1-c1ccc(C(=O)NCC2CC2)cc1`, the Potency result was “inactive”.
